Bioassay records deposited in PubChem BioAssay by National Center for Advancing Translational Sciences (NCATS).
A selection: hits, their analogues and other compounds. The true share with any hit is near 0.7%.
GLS inhibitor: qHTS for Inhibitors of Glutaminase (GLS) | GLS enzymatic activity, qHTS titration | Potency, µM (highest dose often 45.5 µM), without a hit: top-dose activity change, negative = inhibition, hits mostly inhibitors | Glutaminase kidney isoform, mitochondrial (Homo sapiens), O94925 | 410,000 tested, 0.21% active; note: % is set by controls: 0 for no effect and ±100 for the full control effect
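Coupled fluorescence readout: glutamate oxidase/HRP/Amplex Red detect glutamate formed by hKGA from L-glutamine (1 mM solution added). Buffer 45 mM KH2PO4 pH 8.2, 0.02% Tween-20; reads at t0 and 30 min RT.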
Vif-APOBEC3F blk: qHTS for Inhibitors of Vif-A3F Interactions: qHTS. 390,000 tested, 0.2% active. AID 602313, 2012. Potency, µM (top dose mostly 46.1 µM), inactives show at the highest dose activity, negative = active. HeLa A3F-eYFP + Vif (tagged APOBEC3F with the HIV-1 protein that degrades it), YFP fluorescence increase; note: % of control where 0% means no effect; nearly all actives have a fitted effect of over 65% in size
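Fluorescence increase (Ex 488/Em 500-530) after overnight compound treatment at 37 deg C flags inhibition of Vif-driven A3F-eYFP loss in stable HeLa A3F-eYFP/Vif cells seeded overnight beforehand.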
Epigenetic reg: Quantitative High-Throughput Screen for Regulators of Epigenetic Control; murine LDR cells, GFP reporter derepression, 30 h; Potency, µM (series often up to 53.9 µM), inactives show at the highest dose GFP activation, actives largely listed as activators; 280,000 tested, 0.2% active; AID 1865, 2009; note: % of control where 0% means no effect; nearly all actives have a fitted effect of over 60% in size
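Reporter derepression read as number of fluorescent GFP-positive objects, 20-120 um in size, counted by laser-scanning cytometer. Mouse LDR line with an epigenetically silenced CMV-GFP locus; compound incubation 30 h, 37 C.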
PINK1 expr mod: A Quantitative High throughput Screen to Identify Chemical Modulators of PINK1 Expression; 410,000 tested, 0.2% active; PINK1 immunofluorescence, high-content cytometry, 24 h; Potency, µM (series often up to 76.6 µM), for inactives: at the top dose activation (PINK1 increase), usual class: activators; AID 624263, 2012; active = well fitted activation curve with a large enough effect; inconclusive = small, poorly fitted or top-dose-only effect; cell line not stated here; note: % of control where 0% means no effect; nearly all actives have a fitted effect of over 65% in size
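Stable cell line, 250 cells/well, 12 h attachment; compounds pinned at 5 concentrations, 24 h; CCCP control. Fixed with nuclear dye, primary antibodies 12 h at 10 degrees C, secondary plus cell stain; laser-scanning cytometer read.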
Vif-A3G inh: qHTS for Inhibitors of Vif-A3G Interactions: qHTS; HeLa A3G-eYFP + Vif (tagged APOBEC3G with the HIV-1 protein that degrades it), YFP fluorescence, overnight; Potency, µM (top dose mostly 46.1 µM), for the others: at the top dose activity, negative = active, hits mostly inhibitors; 410,000 tested, 0.076% active; AID 602310, 2012; note: % is set by controls: 0 for no effect and ±100 for the full control effect; nearly all actives have a fitted effect of over 60% in size
Target sequence (Q9HC16 whole entry, looked up): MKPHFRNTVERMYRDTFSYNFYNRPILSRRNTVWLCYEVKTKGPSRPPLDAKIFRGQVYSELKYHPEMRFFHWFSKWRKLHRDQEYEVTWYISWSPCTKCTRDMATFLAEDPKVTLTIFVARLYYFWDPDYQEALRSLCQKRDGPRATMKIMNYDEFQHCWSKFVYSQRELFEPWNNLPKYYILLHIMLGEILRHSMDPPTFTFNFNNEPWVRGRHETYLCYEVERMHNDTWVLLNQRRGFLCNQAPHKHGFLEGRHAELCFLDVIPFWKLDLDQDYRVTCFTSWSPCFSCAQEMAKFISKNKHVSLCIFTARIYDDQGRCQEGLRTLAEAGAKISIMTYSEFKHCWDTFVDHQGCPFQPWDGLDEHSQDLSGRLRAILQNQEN
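Read-out is eYFP fluorescence (Ex 488/Em 500-530) from Vif-expressing HeLa A3G-eYFP cells; more signal means A3G escaped Vif-mediated degradation. Cells plated overnight, compound pinned in, incubated overnight at 37 deg C.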
* = called active by the depositor; i = inactive; ? = inconclusive; nt = not tested or not shown; ! = not active in a repeat; [ ] = dose if it differs, or a comment. Unless noted, calls come from the whole dose curve; as a rule, active = well fitted curve in the direction sought with a large enough effect; inconclusive = small, poorly fitted or top-dose-only effect, or another doubt; inactive = no such curve, though single readings can be large; an effect the other way counts as inactive or inconclusive. Potency is the fitted concentration of half-maximal effect.

SMILES | GLS inhibitor | Vif-APOBEC3F blk | Epigenetic reg | PINK1 expr mod | Vif-A3G inh
Cc1cccnc1-c1cccc2c1OC(CNC(=O)Cc1c(C)noc1C)C2 (stereo not drawn) | nt | nt | nt | 0% | nt
Oc1ccccc1N=Cc1sc2ccccc2c1Cl | 22% | -3% | ? | 3% | -22%
O=C(CSc1ccncc1)NCC1Cc2cccc(-c3cncnc3)c2O1 (stereo not drawn) | nt | nt | nt | -1% | nt
CN1CCN(c2cc(-c3ccc4ccccc4c3)nc3ccnn23)CC1 | 8% | nt | nt | 45µM* | 2%
Cc1ccc(Oc2nc3ccccn3c(=O)c2/C=C(\C#N)c2nc3ccccc3s2)c(C)c1 | -9% | -7% | -1% | 2% | 2%
COc1ccc(NC(=O)c2cccc3ccccc23)cc1 | -7% | 0% | nt | 6% | 11µM*
CCSc1nnc(C(C)NC(=O)c2ccc(OC)cc2)n1C (stereo not drawn) | nt | nt | nt | 1% | nt
Cc1cc(-c2ccccc2)nc2c(Br)c(C(=O)O)nn12 | 16µM* | 8% | nt | 1% | 1%
CC[C@H]1OC(=O)[C@H](C)[C@@H](O[C@H]2C[C@@](C)(OC)[C@@H](O)[C@H](C)O2)[C@H](C)[C@@H](O[C@@H]2O[C@H](C)C[C@H](N(C)C)[C@H]2O)[C@](C)(O)C[C@H](C)C(=NOCOCCOC)[C@H](C)[C@@H](O)[C@]1(C)O | 6% | nt | nt | nt | nt
CS(=O)(=O)Nc1cccc(C2=NN(S(=O)(=O)c3ccc(F)cc3)C(c3cccs3)C2)c1 (stereo not drawn) | -9% | ? | -1% | -1% | -9%
Fc1cccc(NC(=S)NC2CCCCCCC2)c1 | 3% | ? | nt | 16µM* | 2%
CC1CN(CC(=O)NCCc2ccncc2)Cc2ccccc2O1 (stereo not drawn) | nt | nt | nt | 0% | nt
CCC1CN(Cc2cn[nH]c2-c2ccc(F)cc2)Cc2cc(OC)ccc2O1 (stereo not drawn) | nt | nt | nt | 6% | nt
CCSc1nnc(NC(=O)[C@@H](NC(=O)c2cccc(C)c2)C(C)C)s1 | 9% | 5% | 0% | 2% | 0%
CCOC(=O)N1CCN(/C=C(\C#N)c2nc3ccccc3s2)CC1 | -3% | 25µM* | 8% | 4%[38.3 µM] | 22µM*
COc1cccc(-c2nc(=S)c3c(n2Cc2ccco2)CCCC3)c1 | -5% | -6% | -1% | 6.3µM* | -2%
N=c1c(C(=O)NCc2ccco2)cc2c(=O)n3ccccc3nc2n1Cc1ccccc1 | ? | 4% | 0% | 1% | -2%
NS(=O)(=O)c1cccc(NC(=O)c2ccccc2NS(=O)(=O)c2ccc(F)cc2)c1 | -12% | -5% | nt | 1% | 1%
CC(=O)C1=C(c2ccccc2)NC(=O)NC1c1ccc(O)c(O)c1 (stereo not drawn) | 10µM* | 1% | -1% | 2% | 0%
COc1cccc(CN2C(=O)NC(C)(C3CCN(Cc4cnn(C)c4C)CC3)C2=O)c1OC (stereo not drawn) | nt | nt | nt | 1% | nt
Cc1cnc(SCc2ccccn2)nc1C1CCCN(C(=O)c2scc3c2CCCC3)C1 (stereo not drawn) | nt | nt | nt | 1% | nt
Cc1cccc(-n2[nH]c(C)c(C=Nc3ccc4[nH]c(=O)[nH]c4c3)c2=O)c1 | -2% | ? | ? | 32µM* | 2%
COc1ccc(CCN2C(=S)NC3CC2(C)Oc2ccc([N+](=O)[O-])cc23)cc1OC (stereo not drawn) | 10µM* | -14% | 2% | 3%[38.3 µM] | -4%
COc1ccc2c(c1)CCc1cnc(-n3ncc(C(=O)NCCCc4ccncc4)c3C)nc1-2 | nt | nt | nt | 2% | nt
O=C(Nc1nnc(-c2ccc3c(c2)CCCC3)o1)c1c(F)cccc1F | 4% | 25µM* | 0% | 1% | -5%
SMILES | GLS inhibitor | Vif-APOBEC3F blk | Epigenetic reg | PINK1 expr mod | Vif-A3G inh
CCOc1cc(C=NN2CCCCCC2)ccc1O | 11µM* | 0% | nt | 1% | 1%
N#C/C(=C\c1ccc(-c2cccc(Cl)c2)o1)C(=O)Nc1cccc(C(F)(F)F)c1 | 2% | ? | 11µM* | 1% | 2%
Cc1ccc(-c2cc(C(=O)N3CCN(c4ccccc4O)CC3)c3ccccc3n2)cc1 | 7.1µM* | -15% | nt | 0% | 0%
COC(=O)C1=COC(C)C2CN3CCc4c([nH]c5cc(OC)c(OC)cc45)C3CC12 (stereo not drawn) | 2% | 8.9µM* | 0% | 7% | -12%
CCN(CC)C(=O)Cn1c(=O)n(-c2ccccc2)c(=O)c2c3c(sc21)CCC3 | 3% | 11µM*! | -1% | 0% | 0%
Cc1ccc(O)c(NC(=S)NC(=O)C(C)C)c1 | 20µM* | 3% | 8% | -2% | -1%
CN(Cc1cccc2ncccc12)C(=O)c1cnn(-c2ncc3c(n2)-c2ccccc2CC3)c1C1CC1 | nt | nt | nt | 0% | nt
Cc1cc(C)cc(Oc2nc3c(C)cccn3c(=O)c2/C=C(\C#N)c2nc3ccccc3[nH]2)c1 | 24% | ? | 7.1µM* | ? | -6%
O=C(NCCc1nnc2n1CCN(Cc1ccc(F)cc1)CC2)c1ccco1 | nt | nt | nt | 0% | nt
O=C(NCc1ccc(F)cc1)c1ccc(Nc2nc3ccccc3n3nnnc23)cc1 | -4% | ? | ? | 0% | 1%
COc1ccc(C(=O)N2CCOc3ccc(CN4CCN(c5ccccn5)CC4)cc3C2)o1 | nt | nt | nt | -1% | nt
CNC(=O)[C@@H]1C[C@@H](NCc2cccc(Oc3ccccc3)c2)CN1C(C)C | nt | nt | nt | 1% | nt
O=C(N/N=C\c1cc2c(cc1[N+](=O)[O-])OCO2)c1cccs1 | -10% | -3% | nt | 29% | -8%
CCC1(C2CCN(C(=O)c3cc(F)ccc3F)CC2)NC(=O)N(CCc2scnc2C)C1=O (stereo not drawn) | nt | nt | nt | 0% | nt
CCCCCn1c(=O)[nH]c2cc(C(=O)Nc3cc(OC)cc(OC)c3)ccc2c1=O | 0% | 28µM* | 2% | 3% | -1%
CCN1CCN(C(=O)N[C@H](C(=O)N[C@@H]2C(=O)N3[C@@H](C(=O)O)C(C)(C)S[C@@H]23)c2ccccc2)C(=O)C1=O | 25µM* | nt | nt | nt | nt
CCn1c(-c2ccccc2F)nc2cc(NC(C)=O)cc(C(=O)N3CCCC3c3nccs3)c21 (stereo not drawn) | nt | nt | nt | -1% | nt
O=S(=O)(c1ccc2c(c1)OCCO2)N1CCC(c2nc3ccccc3s2)CC1 | -1% | -5% | 6% | 11µM* | 0%
Cc1ccccc1Cc1nc2cccnc2n1C1CCN(C(=O)CC2NC(=O)c3ccccc32)CC1 (stereo not drawn) | nt | nt | nt | 1% | nt
CCCCc1c(C)c(C#N)c2[nH]c3ccccc3n2c1=O | -3% | -11% | -1% | 40µM* | -1%
O=C(c1ccc2c(c1)OCO2)N(Cc1cc2ccc(F)cc2nc1N1CCC(O)CC1)CC1CCCO1 (stereo not drawn) | nt | nt | nt | 0% | nt
